Assay outcomes (PubChem)
Pf growth 96h = P. falciparum growth inhibition at 96 hour, primary screen for plastid delayed-death inhibitors; P. falciparum luciferase reporter growth, 96 h; Potency, µM (top dose mostly 28.7 µM), for the others: at the top dose activity change, negative = inhibition, most hits filed as inhibitors; actives 6.9% (n = 320,000); AID 504834; note: potency is the fitted concentration of half-maximal effect; % is set by controls: 0 for no effect and ±100 for the full control effect
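Erythrocytes infected with luciferase-expressing P. falciparum were dispensed at 2% hematocrit and 0.05% parasitemia (final), then incubated with compounds 96 hours at 37 C in 5% CO2. Luminescence after detection reagent addition reported growth.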
CHX counter = affects cycloheximide protein synthesis inhibition readout, counter-screen; cell reporter, cycloheximide protein synthesis inhibition counterscreen; max response, %; actives 12% (n = 300,000); AID 2314; in the data active = max response mostly above about 13%, no sharp cut-off; inactive = mostly below about 14%; note: read at 38.3 µM for the half of the compounds with a filed dose; 0% is about no effect
Pf growth 48h = inhibits P. falciparum growth in the first generation, 48 h; P. falciparum luciferase growth in erythrocytes, 48 h; actives 5.9% (n = 310,000); Potency, µM (series often up to 28.7 µM), for the others: top-dose activity change, negative = inhibition, actives largely listed as inhibitors; note: potency is the fitted concentration of half-maximal effect; % is set by controls: 0 for no effect and ±100 for the full control effect
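Parasite viability was followed by luminescence of a genomically integrated firefly luciferase. Cultures held 0.1% parasitemia at 2% hematocrit (final), incubated under 5% CO2 at 37 C.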
HCV inhibitor = inhibitors of hepatitis C virus infection; Potency, µM (top dose mostly 41.8 µM), without a hit: at the top dose activity change, negative = inhibition, hits mostly inhibitors; Huh7.5.1 HCVcc-Cre infection, luciferase reporter, 44 h; actives 3.4% (n = 340,000); note: potency is the fitted concentration of half-maximal effect; % is set by controls: 0 for no effect and ±100 for the full control effect
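Antiviral activity was scored by luciferase reporter output from cells infected with HCVcc-Cre (~0.5 moi) in presence of compound, 44 h infection period, cells seeded 1,000/well 4 h prior.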
HCMV inh = blocks human cytomegalovirus replication | actives 4.5% (n = 410,000) | HFF cells, HCMV-luciferase reporter, 72 h; stronger effect = lower value | activity change, negative = inhibition, % at 57.5 µM; in the data active = activity change below about -60%; inconclusive = no clear call, values can overlap the other calls; inactive = above about -39%; note: % is set by controls: 0 for no effect and ±100 for the full control effect
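Inhibition of viral replication was scored as loss of reporter luminescence in HFFs infected with HCMV-luciferase (MOI 1 PFU/cell) for 72 h; compounds tested at 2 doses, normalized to buffer and Salinomycin controls.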
Shiga toxin inh = inhibitors of Shiga toxin in Vero cells. Vero cells, Shiga toxin protein synthesis inhibition reporter. inhibition, % at 38.7 µM. actives 9.2% (n = 290,000); in the data active = inhibition mostly above about 28%, no sharp cut-off; inactive = mostly below about 43%; note: 0% is about no effect
The depositor's hits bear a star; i = inactive; ? = inconclusive; . = no result shown; ! = a repeat was not active; [ ] = another dose, or the depositor's remark. Only some compounds are listed: those with a hit (about 21% of all), similar ones and a draw of the others. Unless noted, calls come from the whole dose curve; as a rule, active = well fitted inhibition curve with a large enough effect; inconclusive = small, poorly fitted or top-dose-only effect, or another doubt; inactive = no such curve, though single readings can be large or run the other way.

SMILES	Pf growth 96h	CHX counter	Pf growth 48h	HCV inhibitor	HCMV inh	Shiga toxin inh
O=C(Nc1ncnc2c1C(c1ccccc1)c1c(ccc3ccccc13)O2)c1ccccc1 (centres undefined)	.	.	.	.	-39	.
COC(=O)CSc1ncc(S(=O)(=O)c2ccccc2)c(=O)[nH]1	-7%	-6	.	14%	8	2
O=C(COC(=O)COc1ccccc1)Nc1ccc(Br)cc1F	.	.	.	16%	-10	.
CC(NC(=O)NC1CCCCC1)C(c1cccs1)N1CCN(Cc2ccccc2)CC1 (centres undefined)	-15%	-2	-26%	0%	7	1
Cc1cc(CC(C)C)n(-c2nc3ccccc3c(=O)n2OCc2ccccc2)n1	12µM*	31*	?	-6%	-25	45
O=C(NNC1=C(C(=O)C(F)(F)F)CCC1)c1ccc(Cl)cc1	2.9µM*	18*	19%	-6%	10	86*
O=C(COc1cccc2c1CCN(Cc1ccc(Br)cc1)C2=O)N1CCOCC1	?	-5	?	11µM*	-24	24
Cc1ccc(-n2ncc(C(=O)NC3CCCC3)c2C2CCN(C(=O)OC(C)(C)C)CC2)c(C)c1	.	.	.	.	-18	.
O=C(Nc1ccc2ccccc2c1)NC1CCS(=O)(=O)C1 (centres undefined)	5%	14*	50%	-8%	-8	88
CCCCc1ncc(CN2CCN(Cc3ccc(C)cc3)C(CCO)C2)[nH]1 (centres undefined)	15%	-1	?	-26%	-15	10
O=C(Nc1ccc(Br)cc1)C1CCCN(S(=O)(=O)c2ccc(Br)s2)C1 (centres undefined)	.	.	.	.	-30	.
Cc1nc2nc3c(c(=O)n2[nH]1)CCC3	24%	-4	-12%	2%	-3	-7
O=C(Nc1ccc2c(c1)C(=O)OC2)c1ccc(Cl)cc1Cl	55%	16	36%	-1%	3	10
O=C(CC(Nc1ccccc1Cl)C(=O)OCC(=O)c1cccs1)c1ccccc1 (centres undefined)	132%	53*	318%	-1%	?	69*
COC1=C(OC)C(=O)C(Sc2ccc3ccccc3c2)=CC1=O	.	.	.	?	-81*	.
Cc1ccc(-c2nnn(CC(=O)O)n2)cc1	-10%	-3	6%	-2%	-4	2
CCOC(=O)c1ccc(NC(=O)c2nc(S(=O)(=O)Cc3ccccc3)ncc2Cl)cc1	1%	14	36%	10µM*	-99*	8
COc1cc(Cl)c(C)cc1NC(=O)c1ccccc1-n1cnnn1	.	.	.	-24%	18	.
C[C@H](CO)N1C[C@H](C)[C@@H](CN(C)C)Oc2c(NS(=O)(=O)c3ccccc3)cccc2C1=O	.	.	.	9%	21	.
Cc1ccc(CN2C(=O)C(Cc3ccccc3)Nc3ncnc(N4CCOCC4)c32)cc1 (centres undefined)	.	.	.	.	-20	.
COc1ccc(-c2cccc(-c3cc(=O)oc4cc(OC)cc(OC)c34)c2)cc1	.	.	.	?	-73*	.
CCOC(=O)C1(CC2CC2)CCN(Cc2ccc(O)c(Cl)c2)CC1	-11%	-4	4.1µM*	.	.	-14
O=[N+]([O-])c1ccc(Oc2cnc3ccccc3n2)cc1	35%	30	28%	-17%	-63*	84
Cc1cccc(C)c1NC(=O)CNC(=O)c1ccc(N2CCCC2=O)cc1	38%	.	6%	5%	-16	.
Cc1cc(C(=O)COC(=O)C2=COCCO2)c(C)n1-c1ccc2c(c1)OCO2	25%	66*	.	-17%	13	138*
SMILES	Pf growth 96h	CHX counter	Pf growth 48h	HCV inhibitor	HCMV inh	Shiga toxin inh
CCc1ccccc1NC(=O)c1ccoc1C	20%	-4	8%	6%	43	0
O=C(CCN1CCN(C(=O)c2ccco2)CC1)Nc1ccc(F)cc1	-13%	-3	?	-1%	5	-18
CCCCC(=O)Nc1ccc2c(c1)nc1n2CCOC1	23%[5.75 µM]	20*	73%	9%	35	89*
O=c1c(-c2ccccc2)nc2ccccc2n1C(c1ccccc1)c1nc2ccccc2[nH]1 (centres undefined)	.	.	.	.	38	.
Cc1ccc(NC(=O)Cn2nc(Cc3ccncc3)c3ccccc3c2=O)c(Cl)c1	.	.	.	.	-97*	.
CCN(CC)S(=O)(=O)c1cccc(-c2nnc(SC(C)C(=O)NCCC3=CCCCC3)o2)c1 (centres undefined)	10%	-7	?	11µM*!	?	-26
CCn1c(C(=O)N2CCCC(C(=O)NCCc3ccc(C)cc3)C2)cc2sccc21 (centres undefined)	-24%	0	-11%	?	?	-9
O=C(Nc1nc2ccccc2[nH]1)c1ccc(Br)o1	256%	47*	i	-7%	154	83*
COc1cccc(C(=O)NNC(=O)C(=O)N2CCCCC2)c1	4%	-2	2%	11%	-67*	-6
COc1cc(NC(=O)C2CCCO2)c(OC)cc1Cl (centres undefined)	-21%	-3	1%	-22%	4	-6
COc1ccc(/C=N/NC(=S)Nc2ccccc2)cc1COc1ccc(F)cc1	?	4	10µM*	6%	3	13
COc1ccc(S(=O)(=O)NCC(c2ccco2)N2CCc3ccccc3C2)cc1 (centres undefined)	6%	.	-1%	19%	-95*	.
O=C(N/C(=C/c1cccs1)C(=O)N1CCCCCC1)c1ccccc1	6%	4	?	15%	-98*	-1
CC1=NN(C(N)=S)C(=O)C1N=Nc1c(Cl)cc([N+](=O)[O-])cc1Cl (centres undefined)	9%	18*	?	-15%	14	27*
Cc1ccccc1NC(=O)Cn1cnc2c(oc3nc4c(cc32)COC(C)(C)C4)c1=O	-15%	9	1%	-4%	-36	12
COCc1cc(C)nc2sc(C(=O)Nc3cc(C)ccc3F)c(N)c12	.	.	.	.	-1	.
CC(C)c1nc2ccc(C(=O)NCCCN3CCN(c4ccccc4F)CC3)cc2o1	.	.	.	.	-20	.
Cc1ccc(S(=O)(=O)CCC(=O)N2CCN(c3ccc([N+](=O)[O-])cc3)CC2)cc1	17%	15	17%	13µM*	0	5
CC(=O)N[C@H](C(=O)N[C@@H](C)C(=O)N[C@H](C#N)CC(=O)O)C(C)C	0%	.	5%	.	.	.
O=C1Nc2ccccc2C1=Nc1cccc([N+](=O)[O-])c1	12%	6	15%	-10%	14	27*
CCOc1ccc(N(CC)C(=O)c2cc3c(s2)-c2ccc(Cl)cc2SC3)cc1	.	.	.	.	13	.
O=C(CSc1nnc(Cc2ccccc2)n1-c1ccc(F)cc1)N1CCOCC1	.	-2	5%	5%	5	-21
Cc1ccc(C(=O)Nc2ccc3c(c2)OCO3)cc1Cl	?	51*	228%	.	87	168*
